Sampled rows, rich in hits. Any-hit rate of the full collection: about 21%.
SARS PLP yeast: qHTS of Yeast-based Assay for SARS-CoV PLP; S. cerevisiae expressing SARS-CoV PLpro, growth rescue; Potency, µM (highest dose often 32.9 µM), for inactives: at the highest dose activity, positive = growth rescue, actives largely listed as activators; AID 485353, 2010; hit rate 0.19% among 330,000; further: potency means the concentration at half of the fitted maximal effect; 0% is about no effect; nearly all actives have a fitted effect of over 55% in size
CHX counter: Cycloheximide Counterscreen for Small Molecule Inhibitors of Shiga Toxin; max response, %; hit rate 12% among 300,000; cell reporter, cycloheximide protein synthesis inhibition counterscreen; in the data active means max response mostly above about 13%, no sharp cut-off; inactive means mostly below about 14%; further: read at 38.3 µM for the half of the compounds with a filed dose; 0% is about no effect
Shiga inhibitor: A qHTS for Small Molecule Inhibitors of Shiga Toxin. Vero cells, Shiga toxin protein synthesis inhibition reporter. inhibition, % at 38.7 µM. hit rate 9.2% among 290,000. AID 2315, 2010; in the data active means inhibition mostly above about 28%, no sharp cut-off; inactive means mostly below about 43%; further: 0% is about no effect
Pf growth 96h: Primary qHTS for delayed death inhibitors of the malarial parasite plastid, 96 hour incubation | P. falciparum luciferase reporter growth, 96 h | Potency, µM (titrated, usually from 28.7 µM), inactives show at the top dose activity change, negative = inhibition, hits mostly inhibitors | hit rate 6.9% among 320,000 | AID 504834, 2011; active means well fitted inhibition curve with a large enough effect; inconclusive means small, poorly fitted or top-dose-only effect, or another doubt; inactive means no such curve, though single readings can be large or run the other way; further: potency means the concentration at half of the fitted maximal effect; on the % scale 0 is the no-effect control and ±100 the full control effect
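Readout is luminescence from an integrated firefly luciferase in P. falciparum. Red cells, 2% hematocrit and 0.05% parasitemia final, were cultured with compound through two parasite generations (96 hours) at 37 C, 5% CO2.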
Pf growth 48h: Primary qHTS for delayed death inhibitors of the malarial parasite plastid, 48 hour incubation; Potency, µM (doses to about 28.7 µM), without a hit: at the highest dose activity change, negative = inhibition, hits mostly inhibitors; hit rate 5.9% among 310,000; P. falciparum luciferase growth in erythrocytes, 48 h; AID 504832, 2011; active means well fitted inhibition curve with a large enough effect; inconclusive means small, poorly fitted or top-dose-only effect, or another doubt; inactive means no such curve, though single readings can be large or run the other way; further: potency means the concentration at half of the fitted maximal effect; on the % scale 0 is the no-effect control and ±100 the full control effect
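Read-out is firefly luciferase luminescence from an integrated reporter in P. falciparum, so falling signal marks reduced parasite growth. Infected erythrocytes were at 2% hematocrit and 0.1% parasitemia (final) in Albumax-supplemented RPMI 1640.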
NS1 function inh: qHTS Assay for Inhibitors of Influenza NS1 Protein Function | hit rate 0.4% among 270,000 | Potency, µM (highest dose often 46.1 µM), for inactives: top-dose activity, positive = more growth; further: potency means the concentration at half of the fitted maximal effect; actives are rising curves; nearly all actives have a fitted effect of over 50% in size
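OD600 was taken as the measure of yeast growth restored by compound in an NS1-expressing S. cerevisiae strain. Cells had been washed out of glucose medium and diluted 1:100 into galactose -URA medium, pH 6.0.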
* hit, by the source's call; ? = inconclusive; . = not tested or not shown; [ ] = dose if it differs, or a comment. Unless noted, the call rests on the fitted dose curve.

SMILES	SARS PLP yeast	CHX counter	Shiga inhibitor	Pf growth 96h	Pf growth 48h	NS1 function inh
COc1ccc(CCNC(=O)c2ccccc2NC(=O)CN2CCN(c3ccccc3O)CC2)cc1	5%	.	.	7.4µM*	10µM*	.
COc1ccccc1C(=O)C1CCCN(Cc2cccc(OCCO)c2)C1 (stereo not given)	5%	-4	-2	-9%	1%	18%
COc1cccc(C2=Nn3c(nnc3-c3cc(OC)cc(OC)c3)SC2)c1	.	-3	-3	.	.	.
C[N+](C)=C1SCC(C)(/C=N/O)S1 (stereo not given)	-1%	-1	-22	-4%	?	8%
Cc1[nH]c2ccccc2c1/C=N/O	1%	1	-14	0%	13%	9%
CC(C)(C)n1ncc2c(=O)n(CC(=O)NCc3ccccc3)cnc21	-8%	20*	37*	66%	473%	-6%
Cc1nn(C)c(C)c1NC(=O)COc1ccc(Cl)cc1Br	0%	.	.	?	-7%	.
CCN(CC(=O)NCc1cccs1)C(=O)CCc1c[nH]c2ccccc12	-2%	6	4	?	-4%	.
c1ccc(OCc2nn3c(-c4cccnc4)nnc3s2)cc1	-2%	0	35	12µM*	?	-8%
COC(=O)c1sccc1-c1ccc(C(=O)Nc2cccc(Cl)c2)o1	-3%	15	51*	61%	48%	-9%
CN(C)CCN(C(=O)c1ccc2c(c1)CCCC2)c1nc2cc3c(cc2s1)OCCO3	0%	-3	-20	-17%	14%	-7%
O=c1c(Cl)c(N2CCN(c3ccc(F)cc3)CC2)cnn1C12CC3CC(CC(C3)C1)C2	10%	0	-6	4.1µM*	4.7µM*	14%
COc1ccc(OCc2cc(C(=O)N3CCC(c4ccccc4)CC3)no2)c(Cl)c1	4%	78*	106*	22%	-5%	-5%
C/C(=N\Nc1cccc(Cl)c1)c1ccc(-n2ccnc2)cc1	-22%	-6	-1	12µM*	?	4%
O=C(Nc1ccccc1C(F)(F)F)c1ncn[nH]1	4%	5	20	78%	0%	-2%
Clc1ccc(-c2cn3cccnc3n2)cc1Cl	-15%	26*	61	.	64%	-64%
CC(=O)c1cccc(OCCCOc2cccc3cccnc23)c1	-4%	19*	20	?	0%	-36%
Cc1cccc(NC(=O)C2CCN(S(=O)(=O)c3c(C)noc3C)CC2)c1	-1%	-4	-8	32%	10%	6%
Cc1ccc(N2CN=c3s/c(=C\c4ccccn4)c(=O)n3C2)cc1	2%	-1	40	?	21%	7%
COc1cc(OC)c(C(=O)O/N=C(\N)c2cccc(C)c2)cc1OC	-10%	50*	82*	-8%	?	-3%
Cc1ccccc1OCC(=O)Nc1cccc(Cl)c1C	2%	8	9	-98%	35%	-7%
COc1cccc2cc(C(=O)OCc3ccccc3)c(=O)oc12	-3%	54*	49*	?	-9%	-39%
COc1cccc(CNC(=O)C2CCN(S(=O)(=O)c3ccc4c(c3)OCCO4)CC2)c1	7%	-2	-26	?	1%	-3%
Cc1cc(=O)oc2cc(NC(=O)c3ccccc3C(=O)O)ccc12	0%	22*	65	59%	0%	-1%
CN1C(=S)SC(/[N+]([O-])=C/c2ccc(Cl)cc2)C1(C)C (stereo not given)	-1%	5	-5	-5%	134%	-32%
O=C(CC(CC(=O)c1ccc(Br)cc1)c1cccnc1)c1ccc(Br)cc1	1%	-3	-12	-17%	0%	2%
CCc1ccc2oc(C(=O)Nc3cccnc3)c(C)c2c1	-12%	58*	66*	168%	174%	-17%
